# Assay results: the supplement of paper PMC3334620
# The full ranking holds about 33,000 sequences; the median of “E-score (-0.5 to 0.5)” is about -0.056, and the highest 2% start at about 0.38. The sample holds the highest values, similar sequences and a random draw of the others, so the mix is not that of the screen.
# Target: Stb4 (UniProt P50104)
# Assay: PBM E-score (8-mer binding enrichment) (E-score (-0.5 to 0.5)); higher = stronger / more preferred TF binding
# Conditions: protein concentration: 200 nM; construct: GST-DNA-binding domain
# Experimental: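 Universal 'all 10-mer' protein binding microarrays (Agilent AMADID 015681) probed with GST-tagged S. cerevisiae TFs (full-length or DBD) made by in vitro transcription/translation (PURExpress), about 100-200 nM. Bound TF was detected with fluorescent anti-GST. Each ungapped 8-mer (which stands for itself and its reverse complement) is scored by the PBM enrichment score (E-score), a modified Wilcoxon-Mann-Whitney statistic from -0.5 to +0.5, computed with the Universal PBM Analysis Suite. Scale: above 0.35 generally sequence-specific binding.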
# Sequence of UniProt P50104 (P50104 whole entry): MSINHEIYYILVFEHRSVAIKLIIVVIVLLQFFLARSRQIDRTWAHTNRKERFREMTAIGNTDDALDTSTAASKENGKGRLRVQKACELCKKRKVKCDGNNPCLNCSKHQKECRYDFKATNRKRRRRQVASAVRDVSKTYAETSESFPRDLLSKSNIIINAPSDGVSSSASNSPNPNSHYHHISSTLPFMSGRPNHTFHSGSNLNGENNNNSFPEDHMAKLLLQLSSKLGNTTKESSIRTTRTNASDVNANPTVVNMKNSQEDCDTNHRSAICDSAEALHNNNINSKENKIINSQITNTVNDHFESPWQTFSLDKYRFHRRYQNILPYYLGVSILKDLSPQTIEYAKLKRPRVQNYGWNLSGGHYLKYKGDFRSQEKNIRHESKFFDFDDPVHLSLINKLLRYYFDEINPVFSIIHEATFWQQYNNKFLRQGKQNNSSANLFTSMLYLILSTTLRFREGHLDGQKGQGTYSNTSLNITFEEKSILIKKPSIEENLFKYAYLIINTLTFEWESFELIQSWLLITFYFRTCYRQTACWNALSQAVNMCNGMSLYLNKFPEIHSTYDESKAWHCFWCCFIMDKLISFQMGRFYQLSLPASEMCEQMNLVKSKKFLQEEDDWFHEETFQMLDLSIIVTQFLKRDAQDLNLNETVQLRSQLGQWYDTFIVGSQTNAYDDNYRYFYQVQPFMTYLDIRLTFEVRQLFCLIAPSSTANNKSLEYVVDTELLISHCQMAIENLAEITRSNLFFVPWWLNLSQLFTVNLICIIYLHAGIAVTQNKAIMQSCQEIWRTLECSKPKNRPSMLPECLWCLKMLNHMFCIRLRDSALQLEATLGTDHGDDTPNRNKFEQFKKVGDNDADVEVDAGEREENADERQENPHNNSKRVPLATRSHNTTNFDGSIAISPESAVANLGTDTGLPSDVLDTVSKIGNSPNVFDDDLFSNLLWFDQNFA
row,Sequence,PBM E-score
1,ACCGGAGC,0.244
2,ACCTCTAC,-0.0322
3,GCCCGGGA,0.308
4,AGGATAGC,0.206
5,GCTACCCC,-0.0436
6,ATCCGGGA,0.368
7,CTTCTTTA,-0.0675
8,ACACCCGA,0.445
9,CTACCCGA,0.464
10,AGCTCGAC,-0.0952
11,TTCGGCAA,0.454
12,AGCTGCAA,-0.0718
13,CGGAAGAA,0.406
14,CTTATCGA,-0.105
15,TCCGGACA,0.322
16,CCGAGCAA,0.406
17,ATCTACCA,-0.135
18,AAGGTAGG,-0.0211
19,CCGGATAC,0.409
20,TCGGCTAA,0.455
21,GTCACCAC,-0.103
22,ACGAGTTC,-0.00258
23,ATTGGTTC,0.0474
24,TCGGATAA,0.487
25,CGCGAAGA,0.112

row,Sequence,PBM E-score
1,TATAGACA,-0.192
2,GGGGTTAA,0.0779
3,GCCCTGCC,0.0895
4,ACAGCCGC,0.105
5,AGGAAGTA,0.112
6,GCCGAAAC,0.397
7,AATCCGGT,0.246
8,CGCTCGTC,-0.19
9,GCGAGATA,0.026
10,CTATCGGC,0.26
11,CGGATGAG,0.369
12,GTCGGGTA,0.445
13,CCGGGTAC,0.375
14,ATACGGGA,0.237
15,AATCCGAC,0.346
16,ACTCGGTG,0.124
17,GCTGACGA,-0.346
18,GATCCAAA,-0.0151
19,ACTCTCGA,-0.214
20,GATTATCA,0.0201
21,GACCGCTA,0.0181
22,ATATGGCG,0.0558
23,CCAGATAC,-0.122
24,ATGTCGTA,-0.29
25,CAGCTCGA,-0.144

row,Sequence,PBM E-score
1,TAGCCCGA,0.245
2,CCGGAACC,0.41
3,CTTACCGC,0.119
4,AAGCCAAG,-0.0879
5,CCGGGCCA,0.18
6,GTAACCCA,-0.0452
7,ATTCCGGG,0.353
8,AGAGCCGA,0.39
9,CCAGTAAA,-0.0636
10,GCCGAGAA,0.406
11,ACGTGATA,-0.167
12,CTTCTGTC,-0.158
13,ATTTCCTG,-0.0528
14,AAGGCTAC,-0.0344
15,GATCCCGA,0.417
16,ATTCCGCA,0.169
17,TGCCGGAA,0.419
18,ATCGGGTC,0.325
19,GATCCCGC,0.225
20,TTGGCAAA,-0.183
21,CAGGAGTC,-0.0625
22,GATCTTCC,0.285
23,GTGATGGA,-0.00596
24,CCACGGAA,0.354
25,AGTTCGGG,0.426

row,Sequence,PBM E-score
1,CACTCGGG,0.371
2,TATCCCGA,0.398
3,GACGCGAC,-0.068
4,AAGATGTG,-0.156
5,CGGGATAG,0.191
6,ATGCGGAA,0.332
7,ACTAGGGG,-0.0854
8,CAACACAG,-0.278
9,CTCCGAAA,0.357
10,CTCACTTC,-0.141
11,AACGAATG,-0.142
12,TACTCGGA,0.409
13,CCGAGCGC,0.44
14,ATATCCTA,-0.0944
15,AGCTTCGG,0.395
16,GTGAGTTA,-0.211
17,CTCCGAGC,0.428
18,AAGCCTAA,-0.0457
19,TCCCCGAA,0.37
20,AGTCCGAG,0.371
21,GACTCGGA,0.451
22,CATTTGTA,-0.106
23,GCCGGACA,0.154
24,ATTGCCGG,0.301
25,AACGGCAT,0.232

row,Sequence,PBM E-score
1,AACGGAAT,0.315
2,TACCCCGA,0.342
3,CGGAAAGC,0.386
4,ATTATGGA,-0.154
5,AAAGGAGT,0.0609
6,AGGAACTC,-0.0879
7,ATCCTCTG,-0.208
8,TCCCGGCA,0.298
9,GCGCCGAC,0.195
10,CAGACGAA,0.0157
11,CCCGAACG,0.378
12,GTCTAGTA,-0.11
13,CGTCTGAG,-0.171
14,GGCATGCC,0.156
15,CTGAGCTC,-0.172
16,ATTTCCAA,0.0026
17,CCCAGACG,-0.17
18,GAGCCGTA,0.191
19,GTTGCCAA,-0.164
20,CGACCCGA,0.4
21,AAGTCGGA,0.372
22,CGTGCCAG,-0.186
23,AAAGCGTC,-0.194
24,CCGGCACG,0.293
25,CCTCTTTA,-0.157

row,Sequence,PBM E-score
1,GTCTCGAA,-0.255
2,CCAAAGTA,0.0417
3,CGCGGCGC,0.106
4,GTCGAGAA,-0.277
5,ACGGCTAA,0.264
6,ATCCGGAT,0.459
7,AACGGCTA,0.16
8,CCGATCCG,0.445
9,ATCATCCG,0.414
10,TGACCCAA,-0.235
11,ATTGCCGA,0.451
12,CCTATCCA,-0.196
13,CCTTGTGA,-0.0811
14,CGGAAAGA,0.407
15,CCCGGAGG,0.206
16,TGTCGGAA,0.416
17,CGTCGGTA,0.294
18,GATAGTTA,0.0424
19,GCCGGAAC,0.428
20,AAGTCTTC,-0.108
21,CTTGACGA,-0.0253
22,GAGTCGGA,0.387
23,AATGATTG,-0.164
24,ACCTCGTC,-0.0708
25,CGGAGGAG,0.209

row,Sequence,PBM E-score
1,CGCTCCCA,-0.0934
2,CGCCGATC,0.241
3,CATCAGGC,-0.149
4,CAAAGCAA,-0.0355
5,CGGAAAAA,0.446
6,GCTGGCAC,-0.224
7,ACGAATCA,-0.0567
8,CGGGTTTC,0.277
9,GATCGGGA,0.359
10,GCCCGGAA,0.423
11,GACCCGAC,0.384
12,ACTTTCCC,0.121
13,ACGAACGG,0.0948
14,CACTAAAC,-0.0976
15,GGACATAC,0.0378
16,ATCCGCAT,0.348
17,CGTGGCAC,-0.178
18,CTTACCGA,0.393
19,ACTAGAAC,0.0472
20,CTATTCCC,0.0798
21,TCCAACCA,-0.117
22,ATATTCGC,-0.034
23,AGTCGTAT,-0.147
24,ATCCGGAA,0.436
